# Assay results published in PubChem BioAssay (NCATS).
# Results filed as inconclusive are left out. Where a call stands in place of a potency, no number is given. The source made the active and inactive calls. Unless noted, calls come from the whole dose curve; as a rule, active = well fitted curve in the direction sought with a large enough effect; inconclusive = small, poorly fitted or top-dose-only effect, or another doubt; inactive = no such curve, though single readings can be large; an effect the other way counts as inactive or inconclusive.
# Columns and labels:
# [1] = target: ATP-dependent 6-phosphofructokinase (Trypanosoma brucei brucei) (UniProt O15648); test: qHTS Assay to Find Inhibitors of T. brucei phosphofructokinase: hit validation (AID 492961); conditions: T. brucei PFK, ADP-Glo luminescence; series mostly up to 51.4 µM
# Procedure, shortened: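 Luminescence from ADP-Glo reports ADP generated as T. brucei PFK (1.25 nM) phosphorylates 0.5 mM fructose-6-phosphate using 0.1 mM ATP. Reactions ran 45 min at room temperature, pH 8.0.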
# [2] = target: Ubiquitin carboxyl-terminal hydrolase 1 (Homo sapiens) (UniProt O94782); test: Inhibitors of USP1/UAF1: Pilot qHTS (AID 504865); conditions: purified USP1/UAF1, Ub-rhodamine cleavage fluorescence; series mostly up to 114 µM;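 note: rhodamine fluorescence freed from ubiquitin-rhodamine substrate followed over time; top concentration of the series differs between compounds; nearly all actives have a fitted effect of over 35% in size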
# Procedure, shortened: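 USP1/UAF1 complex at 1 nM preincubated 15 min at room temperature with compound, then Ub-Rho substrate added at 150 nM final. Fluorescence (480/540 nm) read kinetically in 50 mM HEPES pH 7.8, 0.5 mM EDTA, 1 mM TCEP, 0.1 mg/ml BSA, 0.01% Tween-20.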
# [3] = target: Tyrosyl-DNA phosphodiesterase 1 (Homo sapiens) (UniProt Q9NUW8); test: Confirmation Assay for Inhibitors of Tyrosyl-DNA Phosphodiesterase (TDP1) (AID 489007); conditions: recombinant human TDP1 enzymatic activity, dose-response; note: potency is the fitted concentration of half-maximal effect; nearly all actives have a fitted effect of over 40% in size
# Procedure, shortened: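 Recombinant human Tdp1 (1 nM final), expressed in E. coli, preincubated 15 min with compound. Then 15 nM 5'-biotin/3'-phosphotyrosine-FITC DNA substrate added for 5 min at room temperature. AlphaScreen beads (10 ug/ml) added for 10 min; cleavage gives signal loss.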
# [4] = Validation screen for small molecules that induce genotoxicity in human embryonic kidney (HEK293T) cells expressing luciferase-tagged ELG1 (AID 493106); conditions: luminescence; series mostly up to 46.1 µM
# Procedure, shortened: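 HEK293T cells expressing luciferase-tagged ELG1, 2,000 cells/well, exposed to compound 16 hr at 37 °C, 5% CO2. Luciferase read after ONE-Glo, 30 min at room temperature; increased signal indicates genetic stress.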
# [5] = target: ATPase family AAA domain-containing protein 5 (Homo sapiens) (UniProt Q96QE3); test: Validation screen for small molecules that inhibit ELG1-dependent DNA repair in human embryonic kidney (HEK293T) cells expressing luciferase-tagged ELG1 (AID 493107); conditions: HEK293T ELG1-luciferase level, luminescence, 5-fluorouridine co-treatment, 16 h; series mostly up to 46.1 µM;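 note: cells co-treated with the DNA-damaging agent 5-fluorouridine alongside compound; inhibitors lower the ELG1-luciferase luminescence signal; nearly all actives have a fitted effect of over 70% in size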
# Procedure, shortened: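 HEK293T cells expressing luciferase-tagged ELG1, 2,000 per well, treated with 5-fluorouridine plus compound for 16 h at 37 C. ONE-Glo luminescence after 30 min at room temperature reports ELG1 reporter level.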
# [6] = target: Thyrotropin-releasing hormone receptor (Homo sapiens) (UniProt P34981); test: qHTS for Small Molecule Agonists and Allosteric Enhancers of Human TRH Receptor: Validation Screen for Agonists (AID 493127;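 active = calcium activation more than 3 SD above the typical response in the agonist read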); conditions: TRH receptor agonist cell assay; at 2 µM; stronger effect = higher value
# Procedure, shortened: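 TRHR cells loaded with fluo-8 calcium dye; FDSS kinetic fluorescence (Ex 480/Em 530) read at 1 s/cycle after 23 nL compound addition. Agonist-mode calcium response recorded before the 10 nM TRH (EC20) addition.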
# [7] = Nrf2 qHTS screen for inhibitors: Validation (AID 493153; active = well fitted inhibition curve with a large enough effect in the main read-out, with a control signal flat, not every such curve was filed as active); conditions: A549 ARE-Fluc reporter, 18-24 h; Potency: luciferase luminescence; viability change: measured here: cytotoxicity max response; luciferase luminescence, at 46.1 µM (top of the series)
# Procedure, shortened: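 A549 cells carrying ARE-firefly luciferase reporter, 5000 cells/well in 5% FBS OPTI-MEM, treated with compound over a concentration series for 18-24 h at 37 C. Luciferase luminescence gave Nrf2 activity; CellTiter-Fluor fluorescence gave viability.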
# [8] = qHTS for Inhibitors of Cell Surface uPA Generation: Validation Assay (AID 493164); conditions: mouse cells, plasminogen activation; series mostly up to 38.3 µM
# Procedure, shortened: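 RAW 264.7 cells (4000/well) were plated overnight, then exposed for 18 h at 37 C, 5% CO2 to compounds in a 7-point 1:5 titration (2.45 nM–38.3 uM final). Intracellular ATP was read by ATP-Lite luminescence.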
# [9] = target: Galactokinase (Homo sapiens) (UniProt P51570); test: qHTS Validation Assay for Inhibitors of Human Galactokinase (GALK) (AID 493189); conditions: purified human GALK enzyme activity, qHTS 7-point titration; series mostly up to 57.5 µM
# Procedure, shortened: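 GALK (5 nM) with 35 uM ATP and 100 uM galactose in HEPES pH 8.0 with MgCl2, NaCl, DTT and BSA. Reaction ran 1 h at room temperature. Residual ATP read by Kinase-Glo Plus luminescence.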
# [10] = Validation screen for small molecules that induce DNA re-replication in SW480 colon adenocarcinoma cells (AID 504364); conditions: DNA re-replication phenotype (high-content imaging); series mostly up to 46.1 µM
# Procedure, shortened: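 SW480 cells (250/well) exposed 48 h at 37 C, 5% CO2, then Hoechst-stained 40 min. Nuclear DNA content imaged by fluorescence scanning (405 nm excitation, 500-530 nm emission); re-replication scored as increased nuclei with elevated intensity.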
# [11] = target: Peptidyl-prolyl cis-trans isomerase NIMA-interacting 1 (Homo sapiens) (UniProt Q13526); test: qHTS Validation Assay to Find Inhibitors of Pin1 (AID 504536; active = well fitted inhibition curve with a large enough effect in the polarisation, with a control signal flat, not every such curve was filed as active; the % refers to the polarisation); conditions: Pin1 fluorescence polarization peptide binding assay; series mostly up to 57.5 µM
# Procedure, shortened: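 Fluorescence polarization competition: compounds (titration) displace HiFluor-488-labeled Pin1-1b peptide from Pin1 (0.3 uM final) in pH 7.5 HEPES buffer with DTT, 10 min at room temperature; %Activity normalized to no-enzyme wells, curves fitted.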
# [12] = target: Phosphoglycerate kinase, glycosomal (Trypanosoma brucei brucei) (UniProt P07378); test: qHTS Validation Assay to Find Inhibitors of Phosphoglycerate Kinase (AID 504547); conditions: enzymatic PGK inhibition, coupled luminescence read-out; series mostly up to 57.5 µM
# Procedure, shortened: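 PGK activity was coupled to GAPDH (100nM final), which generates the unstable substrate 1,3-bisphosphoglycerate in-well. Reactions ran 60 minutes at room temperature in 100mM TEA pH 7.6, 5mM MgCl2, 0.01% Tween-20, then Kinase-Glo Plus luminescence was read.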
# [13] = target: phosphoglycerate mutase (Leishmania major) (UniProt Q4Q090); test: qHTS Validation Assay to Find Inhibitors of Phosphoglycerate Mutase (AID 504548); conditions: biochemical enzyme activity; series mostly up to 57.5 µM
# Procedure, shortened: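 Luminescent end-point read-out via Kinase-GloPlus after a 10-minute development. Reaction: 1.25nM Leishmania major PGAM with substrate and compound, 45 minutes at room temperature in TEA buffer (pH 7.6) with MgCl2 and Tween-20.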
# [14] = qHTS for Inhibitors of ATXN expression: Validation of Cytotoxic Assay (AID 588349); conditions: cytotoxicity counter-screen for ATXN expression inhibitors, cell viability; series mostly up to 57.1 µM
# Procedure, shortened: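 HEK293 cells treated with titrated compound for 72 hr at 37 degrees C; viability read as intracellular ATP by CellTiter Glo luminescence.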
# [15] = qHTS for Inhibitors of ATXN expression: Validation (AID 588378); conditions: cell-based ATXN2 expression reporter assay, luminescence; series mostly up to 57.1 µM; note: nearly all actives have a fitted effect of over 75% in size
# Procedure, shortened: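 HEK293 cells carrying ATXN2-firefly luciferase reporter, treated with compound 24 h at 37 °C. Viability read first by CellTiter-Fluor (405/525 nm), then reporter expression by Bright-Glo luminescence; controls were a known ATXN2 expression inhibitor and a luciferase inhibitor.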
# ATP-dependent 6-phosphofructokinase (Trypanosoma brucei brucei), sequence (O15648 whole entry, looked up): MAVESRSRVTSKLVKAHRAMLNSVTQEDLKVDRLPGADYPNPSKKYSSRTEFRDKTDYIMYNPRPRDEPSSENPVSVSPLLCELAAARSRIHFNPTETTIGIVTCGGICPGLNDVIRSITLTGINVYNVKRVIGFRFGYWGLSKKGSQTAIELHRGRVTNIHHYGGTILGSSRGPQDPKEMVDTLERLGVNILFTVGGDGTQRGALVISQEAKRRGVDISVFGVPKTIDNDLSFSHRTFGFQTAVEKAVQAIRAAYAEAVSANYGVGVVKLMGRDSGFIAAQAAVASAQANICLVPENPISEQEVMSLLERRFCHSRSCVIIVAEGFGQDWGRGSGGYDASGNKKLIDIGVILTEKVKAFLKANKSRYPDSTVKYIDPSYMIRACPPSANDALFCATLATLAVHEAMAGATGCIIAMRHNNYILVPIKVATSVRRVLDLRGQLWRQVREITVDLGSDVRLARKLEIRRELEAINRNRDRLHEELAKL
# Ubiquitin carboxyl-terminal hydrolase 1 (Homo sapiens), sequence (O94782 whole entry, looked up): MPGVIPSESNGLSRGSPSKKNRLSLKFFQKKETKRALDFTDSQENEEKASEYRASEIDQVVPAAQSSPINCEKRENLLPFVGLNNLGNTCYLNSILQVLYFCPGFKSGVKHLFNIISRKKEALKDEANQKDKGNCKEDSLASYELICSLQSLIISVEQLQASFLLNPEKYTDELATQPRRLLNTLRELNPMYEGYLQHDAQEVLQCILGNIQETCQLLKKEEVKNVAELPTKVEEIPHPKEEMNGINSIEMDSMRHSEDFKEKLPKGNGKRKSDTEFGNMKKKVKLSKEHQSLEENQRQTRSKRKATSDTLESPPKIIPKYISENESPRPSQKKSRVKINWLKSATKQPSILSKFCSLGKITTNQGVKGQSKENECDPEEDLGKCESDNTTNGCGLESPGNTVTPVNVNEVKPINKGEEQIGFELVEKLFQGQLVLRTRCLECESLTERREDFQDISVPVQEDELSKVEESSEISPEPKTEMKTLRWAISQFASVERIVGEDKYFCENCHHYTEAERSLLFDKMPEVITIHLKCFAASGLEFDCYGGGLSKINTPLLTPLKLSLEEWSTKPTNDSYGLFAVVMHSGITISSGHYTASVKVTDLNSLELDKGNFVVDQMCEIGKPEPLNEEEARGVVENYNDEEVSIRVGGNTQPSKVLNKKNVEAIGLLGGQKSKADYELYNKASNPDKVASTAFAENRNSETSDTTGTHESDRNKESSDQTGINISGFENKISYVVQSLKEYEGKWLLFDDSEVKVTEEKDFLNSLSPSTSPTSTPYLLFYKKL
# Tyrosyl-DNA phosphodiesterase 1 (Homo sapiens), sequence (Q9NUW8 whole entry, looked up): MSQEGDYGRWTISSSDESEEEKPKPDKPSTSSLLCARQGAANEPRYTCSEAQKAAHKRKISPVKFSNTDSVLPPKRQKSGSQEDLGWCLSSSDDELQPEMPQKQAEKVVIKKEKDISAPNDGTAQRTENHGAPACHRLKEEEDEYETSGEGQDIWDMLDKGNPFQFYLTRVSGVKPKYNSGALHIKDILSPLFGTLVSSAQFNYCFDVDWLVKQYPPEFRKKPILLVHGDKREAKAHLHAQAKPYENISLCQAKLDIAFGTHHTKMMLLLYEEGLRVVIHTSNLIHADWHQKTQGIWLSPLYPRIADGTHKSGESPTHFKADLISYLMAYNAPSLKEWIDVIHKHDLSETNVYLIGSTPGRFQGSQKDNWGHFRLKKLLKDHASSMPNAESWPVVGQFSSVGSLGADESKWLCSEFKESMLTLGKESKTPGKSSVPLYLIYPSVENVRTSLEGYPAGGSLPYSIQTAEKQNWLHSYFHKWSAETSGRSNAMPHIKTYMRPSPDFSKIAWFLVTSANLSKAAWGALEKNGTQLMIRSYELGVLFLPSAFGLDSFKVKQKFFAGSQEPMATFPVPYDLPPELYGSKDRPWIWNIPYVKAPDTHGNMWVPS
# ATPase family AAA domain-containing protein 5 (Homo sapiens), sequence (Q96QE3 whole entry, looked up, the tested form may be a part): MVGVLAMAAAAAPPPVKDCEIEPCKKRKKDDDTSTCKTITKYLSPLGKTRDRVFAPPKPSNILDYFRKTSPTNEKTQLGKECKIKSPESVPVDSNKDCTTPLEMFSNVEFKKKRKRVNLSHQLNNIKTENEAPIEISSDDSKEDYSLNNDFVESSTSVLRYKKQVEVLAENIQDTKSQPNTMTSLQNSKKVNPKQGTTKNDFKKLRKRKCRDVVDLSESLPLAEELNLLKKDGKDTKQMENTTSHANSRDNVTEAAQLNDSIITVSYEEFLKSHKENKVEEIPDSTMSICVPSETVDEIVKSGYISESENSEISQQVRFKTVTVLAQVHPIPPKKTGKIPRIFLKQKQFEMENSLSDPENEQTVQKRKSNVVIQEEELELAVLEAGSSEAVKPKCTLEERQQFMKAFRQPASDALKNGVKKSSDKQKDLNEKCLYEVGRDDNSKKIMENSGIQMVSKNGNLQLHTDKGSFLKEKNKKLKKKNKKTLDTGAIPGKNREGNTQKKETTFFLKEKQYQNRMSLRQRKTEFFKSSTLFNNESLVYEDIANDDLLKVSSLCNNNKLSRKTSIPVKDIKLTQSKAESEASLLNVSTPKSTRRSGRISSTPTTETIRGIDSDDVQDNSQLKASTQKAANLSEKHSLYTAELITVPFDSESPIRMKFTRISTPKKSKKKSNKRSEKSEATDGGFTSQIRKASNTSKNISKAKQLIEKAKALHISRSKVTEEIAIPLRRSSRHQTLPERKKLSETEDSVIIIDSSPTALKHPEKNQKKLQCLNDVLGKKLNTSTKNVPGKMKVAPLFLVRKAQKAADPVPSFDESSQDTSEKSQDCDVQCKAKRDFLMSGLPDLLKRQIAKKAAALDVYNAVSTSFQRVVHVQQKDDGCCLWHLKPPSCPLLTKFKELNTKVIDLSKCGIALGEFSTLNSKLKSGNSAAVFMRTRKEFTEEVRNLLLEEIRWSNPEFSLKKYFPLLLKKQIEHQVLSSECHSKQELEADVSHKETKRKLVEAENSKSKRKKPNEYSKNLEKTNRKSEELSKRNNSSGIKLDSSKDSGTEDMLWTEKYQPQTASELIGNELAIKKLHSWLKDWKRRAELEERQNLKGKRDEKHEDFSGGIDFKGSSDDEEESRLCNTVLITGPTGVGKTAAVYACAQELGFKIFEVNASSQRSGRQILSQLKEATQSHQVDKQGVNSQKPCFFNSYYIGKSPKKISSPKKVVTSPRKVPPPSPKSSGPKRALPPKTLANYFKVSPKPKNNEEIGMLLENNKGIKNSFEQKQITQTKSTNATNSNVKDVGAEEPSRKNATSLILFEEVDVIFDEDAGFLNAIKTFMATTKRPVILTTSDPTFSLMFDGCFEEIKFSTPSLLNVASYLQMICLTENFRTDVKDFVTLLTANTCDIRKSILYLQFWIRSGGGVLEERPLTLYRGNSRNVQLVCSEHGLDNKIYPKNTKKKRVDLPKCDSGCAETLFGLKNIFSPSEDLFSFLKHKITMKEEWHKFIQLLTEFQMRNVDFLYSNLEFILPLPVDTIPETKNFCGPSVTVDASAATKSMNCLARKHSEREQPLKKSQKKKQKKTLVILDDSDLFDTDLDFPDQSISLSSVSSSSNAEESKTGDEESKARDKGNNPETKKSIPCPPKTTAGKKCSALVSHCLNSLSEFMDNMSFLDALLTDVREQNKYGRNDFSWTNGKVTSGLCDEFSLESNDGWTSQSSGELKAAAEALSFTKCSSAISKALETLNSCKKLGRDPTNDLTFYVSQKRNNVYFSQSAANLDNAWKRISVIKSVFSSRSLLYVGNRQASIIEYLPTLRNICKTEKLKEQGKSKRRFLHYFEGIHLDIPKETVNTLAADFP
# Galactokinase (Homo sapiens), sequence (P51570 whole entry, looked up): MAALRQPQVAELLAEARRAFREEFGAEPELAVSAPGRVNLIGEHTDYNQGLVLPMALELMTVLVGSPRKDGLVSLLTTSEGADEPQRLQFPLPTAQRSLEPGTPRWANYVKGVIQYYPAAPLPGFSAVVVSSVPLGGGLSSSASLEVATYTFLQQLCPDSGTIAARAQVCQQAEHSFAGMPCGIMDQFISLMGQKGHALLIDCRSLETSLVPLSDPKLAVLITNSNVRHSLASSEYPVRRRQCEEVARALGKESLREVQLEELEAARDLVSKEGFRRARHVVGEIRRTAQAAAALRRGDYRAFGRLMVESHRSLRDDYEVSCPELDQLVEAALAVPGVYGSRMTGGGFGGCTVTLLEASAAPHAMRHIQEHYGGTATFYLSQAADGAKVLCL
# Phosphoglycerate kinase, glycosomal (Trypanosoma brucei brucei), sequence (P07378 whole entry, looked up): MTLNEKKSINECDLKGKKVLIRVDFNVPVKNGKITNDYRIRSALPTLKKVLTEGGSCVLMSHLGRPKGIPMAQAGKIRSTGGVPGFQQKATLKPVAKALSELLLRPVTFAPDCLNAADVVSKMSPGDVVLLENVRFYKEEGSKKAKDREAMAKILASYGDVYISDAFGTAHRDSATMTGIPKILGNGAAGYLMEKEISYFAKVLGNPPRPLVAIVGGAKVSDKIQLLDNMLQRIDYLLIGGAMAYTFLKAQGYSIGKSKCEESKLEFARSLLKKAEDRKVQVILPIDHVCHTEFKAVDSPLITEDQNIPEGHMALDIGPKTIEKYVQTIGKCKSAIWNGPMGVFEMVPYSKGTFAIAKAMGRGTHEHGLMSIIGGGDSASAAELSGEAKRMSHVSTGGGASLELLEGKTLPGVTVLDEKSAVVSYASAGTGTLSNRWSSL
# Peptidyl-prolyl cis-trans isomerase NIMA-interacting 1 (Homo sapiens), sequence (Q13526 whole entry, looked up): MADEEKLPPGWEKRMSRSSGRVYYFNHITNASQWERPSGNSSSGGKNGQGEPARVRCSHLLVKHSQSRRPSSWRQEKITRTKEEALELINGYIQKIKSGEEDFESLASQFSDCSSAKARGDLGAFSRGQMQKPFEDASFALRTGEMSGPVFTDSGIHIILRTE
smiles,measurement,setting,value
CCn1cc(C(=O)O)c(=O)c2cc(F)c(N3CCNCC3)cc21,Potency,[1],inactive
CN1CCCC(n2nc(Cc3ccc(Cl)cc3)c3ccccc3c2=O)CC1 (stereo unspecified),Potency,[1],inactive
same,Potency,[2],inactive
CCn1cc(C(=O)O)c(=O)c2cc(F)c(N3CCNCC3)nc21,Potency,[1],inactive
same,Potency,[2],inactive
COc1cc(NCc2ccc3nc(N)nc(N)c3c2C)cc(OC)c1OC,Potency,[1],inactive
NCCCC(O)(P(=O)(O)O)P(=O)(O)O,Potency,[1],inactive
O=C(O)c1cn(C2CC2)c2cc(N3CCNCC3)c(F)cc2c1=O,Potency,[1],inactive
Cc1cccc(N(C)C(=S)Oc2ccc3ccccc3c2)c1,Potency,[1],inactive
CN1CCN(c2c(F)cc3c(=O)c(C(=O)O)cn4c3c2OCN4C)CC1,Potency,[1],inactive
same,Potency,[2],inactive
CCCCOc1ccc(CC(=O)NO)cc1,Potency,[1],inactive
same,Potency,[2],inactive
Nc1nc(N)nc(-c2cc(Cl)ccc2Cl)n1,Potency,[1],inactive
same,Potency,[2],inactive
CC(N)C12CC3CC(CC(C3)C1)C2 (stereo unspecified),Potency,[1],inactive
same,Potency,[2],inactive
NC(=O)N1c2ccccc2CC(=O)c2ccccc21,Potency,[1],inactive
CCn1cc(C(=O)O)c(=O)c2cc(F)c(N3CCN(C)CC3)cc21,Potency,[1],inactive
CCc1c2c(nc3ccc(OC(=O)N4CCC(N5CCCCC5)CC4)cc13)-c1cc3c(c(=O)n1C2)COC(=O)[C@]3(O)CC,Potency,[1],inactive
O=C(O)CCn1c2c(c3ccccc31)C[C@H](NS(=O)(=O)c1ccc(F)cc1)CC2,Potency,[1],inactive
CCOC(=O)c1ccc(C#Cc2ccc3c(c2)C(C)(C)CCS3)nc1,Potency,[1],inactive
COc1ccc(C(=O)CC(=O)c2ccc(C(C)(C)C)cc2)cc1,Potency,[3],25.1 µM (active)
same,Potency,[2],inactive
CN(CCOc1ccc(CC2SC(=O)NC2=O)cc1)c1ccccn1 (stereo unspecified),Potency,[1],inactive
C#CCN[C@@H]1CCc2ccccc21,Potency,[1],inactive
same,Potency,[2],inactive
C[C@@H](NCCCc1cccc(C(F)(F)F)c1)c1cccc2ccccc12,Potency,[1],inactive
COc1cc(NS(=O)(=O)c2ccc(N)cc2)nc(OC)n1,Potency,[1],inactive
same,Potency,[2],inactive
COc1cnc(NS(=O)(=O)c2ccc(N)cc2)nc1,Potency,[1],inactive
same,Potency,[2],inactive
CCOCC(O)COc1ccc(NC(=O)CC[S+](C)C)cc1 (stereo unspecified),Potency,[1],inactive
same,Potency,[2],inactive
Oc1c(Cl)cc(Cl)c2cccnc12,Potency,[1],inactive
same,Potency,[2],inactive
CCC(C)(C)c1ccc(CC(C)CN2C[C@@H](C)O[C@@H](C)C2)cc1 (stereo partly specified),Potency,[1],inactive
Cc1oc(=O)oc1CN1CCN(c2cc3c(cc2F)c(=O)c(C(=O)O)c2n3C(C)S2)CC1 (stereo unspecified),Potency,[1],inactive
COc1cc([C@@H]2c3cc4c(cc3[C@H](O)[C@H]3COC(=O)[C@H]23)OCO4)cc(OC)c1OC,Potency,[1],inactive
CCCCCCNC(=O)n1cc(F)c(=O)[nH]c1=O,Potency,[1],inactive
same,Potency,[2],inactive
Cn1nnc2c(C(N)=O)ncn2c1=O,Potency,[1],inactive
same,Potency,[2],inactive
O=c1oc2c(O)c(O)cc3c(=O)oc4c(O)c(O)cc1c4c23,Potency,[3],0.004 µM (active)
CCCc1cc(C(N)=S)ccn1,Potency,[1],inactive
C1CCC(C(CC2CCCCN2)C2CCCCC2)CC1 (stereo unspecified),Potency,[1],inactive
CC(C)OC(=O)C(C(=O)OC(C)C)=C1SC=CS1,Potency,[1],inactive
CNNCc1ccc(C(=O)NC(C)C)cc1,Potency,[1],inactive
NC(=O)c1cccnc1,Potency,[1],inactive
same,Potency,[2],inactive
COc1cccc(N(C)C(=S)Oc2ccc3c(c2)CCCC3)n1,Potency,[1],inactive
CC(C)NCC(O)c1ccc(NS(C)(=O)=O)cc1 (stereo unspecified),Potency,[1],inactive
same,outcome,[4],inactive
same,Potency,[5],inactive
same,activation,[6],0.875% (inactive)
same,Potency,[7],inactive
same,viability change,[7],-6.97%
same,outcome,[8],inactive
same,outcome,[9],inactive
same,outcome,[10],inactive
same,outcome,[11],inactive
same,Potency,[12],inactive
same,outcome,[13],inactive
same,Potency,[2],inactive
same,Potency,[14],inactive
same,Potency,[15],inactive
